# The sample as a whole holds a higher share of the strongest signals than the screen did.
# B1: Flo11 (Saccharomyces cerevisiae), Q1H8S8 (protein)
# chain: MGSSHHHHHHSSGLVPRGSHMFPTALVPRGSSEGTSCNSIVNGCPNLDFNWHMDQQNIMQYTLDVTSVSWVQDNTYQITIHVKGKENIDLKYLWSLKIIGVTGPKGTVQLYGYNENTYLIDNPTDFTATFEVYATQDVNSCQVWMPNFQIQFEYLQGSAAQYASSWQWGTTSFDLSTGCNNYDNQGHSQTDFPGFYWNIDCDNNCGGTKSS
# B2: Surfactant Protein D (rat); Neck + Carbohydrate Recognition Domain (NCRD) (Rattus norvegicus) (protein)
# chain: MLLFLLSALVLLTQPLGYLEAEMKTYSHRTMPSACTLVMCSSVESGLPGRDGRDGREGPRGEKGDPGLPGAAGQAGMPGQAGPVGPKGDNGSVGEPGPKGDTGPSGPPGPPGVPGPAGREGALGKQGNIGPQGKPGPKGEAGPKGEVGAPGMQGSAGARGAGPKGERGVPGERGVPGNTGAAGSAGAMGPQGSPGARGPPGLKGDKGIPGDKGAKGESGLPDVASLRQQVEALQGQVQHLQAAFSQYKKVELFPNGQSVGEKIFKTAGFVKPFTEAQLLCTQAGGQLASPRSAAENAALQQLVVAKNEAAFLSMTDSKTEGKFTYPTGESLVYSNWAPGEPNDDGGSEDCVEIFTNGKWNDRACGEKRLVVCEF
# Columns and labels:
# Assay in all cases: glycan array binding signal (z-score within array); higher = stronger binding
# Details in all cases: glycan notation: IUPAC condensed, linker removed
# [1] = target: Fuc(a1-2)Gal(b1-4)GlcNAc(b1-3)Gal(b1-4)GlcNAc
# How it was run: (§1)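 Negative Z-scores can be read as non-binding. The Z-score is calculated within each array and then averaged across arrays of one protein sequence at different concentrations or buffers and across linkers. Arrays, 3228 in all, were curated from the Consortium for Functional Glycomics database and kept only where the protein sequence was available.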
# [2] = target: Fuc(a1-3)[Gal3S(b1-4)]GlcNAc6S
# How it was run: as §1
# [3] = target: Fuc(a1-3)[Neu5Ac(a2-3)]Gal(b1-4)GlcNAc(b1-3)GalNAc
# How it was run: as §1
# [4] = target: Gal(b1-3)GalNAc(b1-4)[Neu5Ac(a2-3)]Gal(b1-4)Glc
# How it was run: as §1
# [5] = target: Gal(b1-3)[Fuc(a1-4)]GlcNAc(b1-3)Gal(b1-4)[Fuc(a1-3)]GlcNAc
# How it was run: as §1
# Gal(b1-4)Glc6S = target: Gal(b1-4)Glc6S
# How it was run: as §1
# [6] = target: Gal(b1-4)GlcNAc(b1-2)Man(a1-6)Man(b1-4)GlcNAc(b1-4)GlcNAc
# How it was run: as §1
# [7] = target: Gal(b1-4)GlcNAc(b1-2)Man(a1-6)[Man(a1-3)]Man(b1-4)GlcNAc(b1-4)GlcNAc
# How it was run: as §1
# [8] = target: Gal(b1-4)GlcNAc(b1-6)[Gal(b1-3)]GalNAc
# How it was run: as §1
# [9] = target: Gal3S(b1-3)[Fuc(a1-4)]GlcNAc
# How it was run: as §1
# GalNAc(b1-3)Gal = target: GalNAc(b1-3)Gal
# How it was run: as §1
# [10] = target: GalNAc(b1-3)Gal(a1-4)Gal(b1-4)GlcNAc
# How it was run: as §1
# [11] = target: GlcNAc(a1-4)Gal(b1-4)GlcNAc(b1-3)Gal(b1-4)[Fuc(a1-3)]GlcNAc(b1-3)Gal(b1-4)[Fuc(a1-3)]GlcNAc
# How it was run: as §1
# [12] = target: GlcNAc(b1-2)Man(a1-3)[GlcNAc(b1-2)Man(a1-6)]Man(b1-4)GlcNAc(b1-4)GlcNAc
# How it was run: as §1
# GlcNAc(b1-3)Gal(b1-4)Glc = target: GlcNAc(b1-3)Gal(b1-4)Glc
# How it was run: as §1
# Kdn(a2-3)Gal(b1-4)GlcNAc = target: Kdn(a2-3)Gal(b1-4)GlcNAc
# How it was run: as §1
# [13] = target: Man(a1-2)Man(a1-2)Man(a1-3)Man
# How it was run: as §1
# Man(a1-3)[Man(a1-6)]Man = target: Man(a1-3)[Man(a1-6)]Man
# How it was run: as §1
# [14] = target: Neu5Ac(a2-3)Gal(b1-3)GalNAc(b1-3)Gal(a1-4)Gal(b1-4)Glc
# How it was run: as §1
# [15] = target: Neu5Ac(a2-3)Gal(b1-3)[Neu5Ac(a2-3)Gal(b1-4)]GlcNAc
# How it was run: as §1
# Neu5Ac(a2-6)Gal(b1-4)Glc = target: Neu5Ac(a2-6)Gal(b1-4)Glc
# How it was run: as §1
# [16] = target: Neu5Ac(a2-8)Neu5Ac(a2-3)[GalNAc(b1-4)]Gal(b1-4)Glc
# How it was run: as §1
# [17] = target: Neu5Ac9Ac(a2-3)Gal(b1-3)GlcNAc
# How it was run: as §1
# [18] = target: Neu5Ac9Ac(a2-6)Gal(b1-4)GlcNAc
# How it was run: as §1
# [19] = target: Neu5Gc(a2-3)Gal(b1-4)[Fuc(a1-3)]GlcNAc
# How it was run: as §1
# [20] = target: Fuc(a1-3)[Gal(b1-4)]GlcNAc6S
# How it was run: as §1
# Gal(a1-4)Gal(b1-4)Glc = target: Gal(a1-4)Gal(b1-4)Glc
# How it was run: as §1
# Gal(a1-4)GlcNAc = target: Gal(a1-4)GlcNAc
# How it was run: as §1
# [21] = target: Gal(b1-3)GlcNAc(b1-3)Gal(b1-4)Glc
# How it was run: as §1
# [22] = target: Gal(b1-4)GalNAc(b1-3)[Fuc(a1-2)]Gal(b1-4)GlcNAc
# How it was run: as §1
# [23] = target: GlcNAc(b1-4)GlcNAc(b1-4)GlcNAc(b1-4)GlcNAc(b1-4)GlcNAc(b1-4)GlcNAc
# How it was run: as §1
# [24] = target: Man(a1-2)Man(a1-2)Man(a1-6)[Man(a1-3)]Man
# How it was run: as §1
# [25] = target: Man(a1-2)Man(a1-3)[Man(a1-2)Man(a1-6)]Man
# How it was run: as §1
# [26] = target: Man(a1-2)Man(a1-3)[Man(a1-2)Man(a1-6)]Man(a1-6)[Man(a1-2)Man(a1-2)Man(a1-3)]Man
# How it was run: as §1
# [27] = target: Man(a1-2)Man(a1-6)[Man(a1-3)]Man(a1-6)[Man(a1-2)Man(a1-2)Man(a1-3)]Man
# How it was run: as §1
# [28] = target: Man(a1-2)Man(a1-6)[Man(a1-3)]Man(a1-6)[Man(a1-2)Man(a1-2)Man(a1-3)]Man(b1-4)GlcNAc(b1-4)GlcNAc
# How it was run: as §1
# Man(a1-6)Man = target: Man(a1-6)Man
# How it was run: as §1
# [29] = target: Neu5Ac(a2-3)Gal(b1-3)GalNAc(b1-3)Gal(b1-4)GlcNAc
# How it was run: as §1
# [30] = target: Neu5Ac(a2-3)Gal(b1-4)GlcNAc(b1-2)Man(a1-3)[Neu5Ac(a2-6)Gal(b1-4)GlcNAc(b1-2)Man(a1-6)]Man(b1-4)GlcNAc(b1-4)GlcNAc
# How it was run: as §1
# [31] = target: Neu5Ac(a2-3)Gal(b1-4)[Fuc(a1-3)]GlcNAc
# How it was run: as §1
# [32] = target: Neu5Ac(a2-6)Gal(b1-4)GlcNAc(b1-2)Man(a1-3)[Neu5Ac(a2-6)Gal(b1-4)GlcNAc(b1-2)Man(a1-6)]Man(b1-4)GlcNAc(b1-4)GlcNAc
# How it was run: as §1
# [33] = target: Neu5Ac(a2-6)Gal(b1-4)GlcNAc(b1-3)Gal(b1-4)GlcNAc
# How it was run: as §1
# [34] = target: Neu5Ac(a2-8)Neu5Ac(a2-8)Neu5Ac(a2-3)Gal(b1-4)Glc
# How it was run: as §1
binder,measurement,setting,value
B1,glycan array binding signal (z-score),[1],-0.01
same,glycan array binding signal (z-score),[2],1.26
same,glycan array binding signal (z-score),[3],3.1
same,glycan array binding signal (z-score),[4],2.88
same,glycan array binding signal (z-score),[5],-0.502
same,glycan array binding signal (z-score),Gal(b1-4)Glc6S,-0.505
same,glycan array binding signal (z-score),[6],-0.507
same,glycan array binding signal (z-score),[7],-0.506
same,glycan array binding signal (z-score),[8],-0.482
same,glycan array binding signal (z-score),[9],-0.502
same,glycan array binding signal (z-score),GalNAc(b1-3)Gal,3.63
same,glycan array binding signal (z-score),[10],4.27
same,glycan array binding signal (z-score),[11],0.071
same,glycan array binding signal (z-score),[12],-0.505
same,glycan array binding signal (z-score),GlcNAc(b1-3)Gal(b1-4)Glc,1.26
same,glycan array binding signal (z-score),Kdn(a2-3)Gal(b1-4)GlcNAc,-0.496
same,glycan array binding signal (z-score),[13],-0.505
same,glycan array binding signal (z-score),Man(a1-3)[Man(a1-6)]Man,-0.502
same,glycan array binding signal (z-score),[14],3.08
same,glycan array binding signal (z-score),[15],-0.511
same,glycan array binding signal (z-score),Neu5Ac(a2-6)Gal(b1-4)Glc,-0.507
same,glycan array binding signal (z-score),[16],3.67
same,glycan array binding signal (z-score),[17],-0.505
same,glycan array binding signal (z-score),[18],-0.494
same,glycan array binding signal (z-score),[19],3.45
B2,glycan array binding signal (z-score),[1],-0.183
same,glycan array binding signal (z-score),[20],0.145
same,glycan array binding signal (z-score),Gal(a1-4)Gal(b1-4)Glc,-0.276
same,glycan array binding signal (z-score),Gal(a1-4)GlcNAc,-0.242
same,glycan array binding signal (z-score),[21],-0.194
same,glycan array binding signal (z-score),[22],-0.02
same,glycan array binding signal (z-score),[23],-0.108
same,glycan array binding signal (z-score),[24],4.11
same,glycan array binding signal (z-score),[25],3
same,glycan array binding signal (z-score),[26],13.2
same,glycan array binding signal (z-score),[27],4.18
same,glycan array binding signal (z-score),[28],8.4
same,glycan array binding signal (z-score),Man(a1-6)Man,-0.223
same,glycan array binding signal (z-score),[14],-0.176
same,glycan array binding signal (z-score),[29],-0.198
same,glycan array binding signal (z-score),[30],-0.117
same,glycan array binding signal (z-score),[31],0.004
same,glycan array binding signal (z-score),[32],0.111
same,glycan array binding signal (z-score),[33],-0.105
same,glycan array binding signal (z-score),[34],-0.048

# Source: the supplement of paper PMC8728848
